Rab9 promoter act – qHTS Assay for Rab9 Promoter Activators; Huh7 Rab9 promoter-luciferase reporter, luminescence, 24 h; Potency, µM (doses to about 9.22 µM), usual class: activators; 320,000 compounds, 2.8% hits; AID 485297, 2010; further: nearly all actives have a fitted effect of over 60% in size
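Cells were plated at 1500 per well in reduced-serum medium with 10% FBS and left 2 h. Compound in DMSO was then added for 24 h at 37 °C. Reporter signal was read by luminescence after 10 min with luciferase detection reagent.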
ELG1 genotoxic – qHTS screen for small molecules that induce genotoxicity in human embryonic kidney (HEK293T) cells expressing luciferase-tagged ELG1; 330,000 compounds, 1.3% hits; Potency, µM (titrated, usually from 46 µM), actives largely listed as activators; HEK293T ELG1-luciferase reporter, luminescence, 16 h; further: nearly all actives have a fitted effect of over 60% in size
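After overnight (16 hr) compound treatment at 37 °C, ELG1-luciferase HEK293T cells were lysed with ONE-Glo; luminescence quantified 30 min later at room temperature.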
SMN2 splice enh – qHTS Assay for Enhancers of SMN2 Splice Variant Expression; Potency, µM (doses to about 46.1 µM), actives largely listed as activators; 210,000 compounds, 2.8% hits; HEK293 SMN2-luciferase splicing reporter, luminescence, 30-36 h; further: nearly all actives have a fitted effect of over 55% in size
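qHTS luciferase splicing reporter: luminescence rises when SMN2 exon 7 is included in transfected HEK293 cells. Compound exposure lasted 30-36 h at 37C, with 4.5 mM final sodium butyrate as control, followed by a ONE-Glo read.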
Luc counter – Counterscreen for Luciferase (Kinase-Glo TM) Inhibition | Luciferin 4-monooxygenase (Photuris pensylvanica), Q27757 | Kinase-Glo luciferase, ATP luminescence, 8 min | Potency, µM (titrated, usually from 38.3 µM), most hits filed as inhibitors | 200,000 compounds, 0.28% hits; further: nearly all actives have a fitted effect of over 60% in size
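Kinase-Glo luciferase light output from ATP and luciferin was measured with 10 uM ATP, within the enzyme's linear range. Buffer: 50 mM imidazole pH 7.2, 50 mM KCl, 7 mM MgCl2, 0.01% Tween 20, 0.05% BSA; luminescence read after 8 min at ambient temperature.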
NPC1 promoter act – qHTS Assay for NPC1 Promoter Activators; Huh7 NPC1 promoter luciferase reporter, 24 h; Potency, µM (highest dose often 9.22 µM), usual class: activators; 320,000 compounds, 2.4% hits; AID 485313, 2010; further: nearly all actives have a fitted effect of over 60% in size
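Luminescence read-out of NPC1 promoter-driven luciferase in stably transfected Huh7 cells; compounds delivered in DMSO and left 24 h at 37C, 5% CO2, qHTS titration format.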
FLuc counter – qHTS profiling assay for firefly luciferase inhibitor/activator using purifed enzyme and Km concentrations of substrates (counterscreen for miR-21 project); purified FLuc, Km substrates, luminescence inhibition; Luciferin 4-monooxygenase (Photinus pyralis), P08659; 360,000 compounds, 6.9% hits; Potency, µM (doses to about 57.5 µM), actives largely listed as inhibitors; AID 588342, 2011; further: nearly all actives have a fitted effect of over 55% in size
Target sequence (P08659 whole entry, looked up): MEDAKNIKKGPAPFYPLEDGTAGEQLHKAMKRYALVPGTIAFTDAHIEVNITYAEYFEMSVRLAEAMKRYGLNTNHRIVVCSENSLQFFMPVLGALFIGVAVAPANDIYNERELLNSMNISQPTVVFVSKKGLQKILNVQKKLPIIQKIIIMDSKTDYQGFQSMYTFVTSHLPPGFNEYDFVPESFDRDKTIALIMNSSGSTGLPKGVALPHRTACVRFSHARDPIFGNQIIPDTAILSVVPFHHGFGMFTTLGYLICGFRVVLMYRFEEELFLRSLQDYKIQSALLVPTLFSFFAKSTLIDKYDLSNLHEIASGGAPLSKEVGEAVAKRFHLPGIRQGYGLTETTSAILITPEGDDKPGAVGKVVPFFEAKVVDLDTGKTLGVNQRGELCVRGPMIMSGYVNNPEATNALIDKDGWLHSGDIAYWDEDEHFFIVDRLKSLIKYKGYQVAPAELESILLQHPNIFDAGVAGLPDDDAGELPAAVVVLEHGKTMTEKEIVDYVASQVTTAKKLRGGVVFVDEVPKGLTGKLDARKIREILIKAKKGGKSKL
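Purified P. pyralis luciferase, 10 nM final, with Km-level 10 uM D-luciferin and 10 uM ATP in 50 mM Tris acetate pH 7.5, 10 mM Mg acetate, 0.01% Tween-20, 0.05% BSA; 6-point qHTS titration about 60 µM downward; luminescence read.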
Numbers stand for hits; n = inactive; u = inconclusive; x = no result shown. This is a sample that favours compounds with a hit; in the whole collection about 7.5% have one here. The call rests on the fitted dose curve; in most records, active means well fitted curve in the direction sought with a large enough effect; inconclusive means small, poorly fitted or top-dose-only effect, or another doubt; inactive means no such curve, though single readings can be large; an effect the other way counts as inactive or inconclusive.

SMILES | Rab9 promoter act | ELG1 genotoxic | SMN2 splice enh | Luc counter | NPC1 promoter act | FLuc counter
COc1ccc(-c2nc(C)ncc2-c2ccccc2)c(O)c1 | n | n | x | x | n | n
C=CCNC(=S)N/N=C/c1ccc(-c2cc(Cl)ccc2Cl)o1 | n | n | x | n | n | n
Cc1ccn2cc(CNS(=O)(=O)c3ccc4ccccc4c3)nc2c1 | n | n | x | x | n | n
CC(=O)Nc1ccc(S(=O)(=O)Nc2ccc(Nc3ccccc3)cc2)cc1 | n | n | x | x | n | n
Cc1cc(C)c2c(N)c(C(=O)Nc3ccc(C)c(C)c3)sc2n1 | 0.631µM | 1.16µM | x | x | 1µM | 1.69µM
O=C(COc1ccc(F)cc1F)Nc1cccnc1 | n | n | x | x | n | n
CCCCc1ccc(-c2ccc(Br)cc2)nc1 | 1µM | u | 3.5µM | n | 1.3µM | 1.2µM
Cc1cccc(CSc2cccc3cccnc23)c1 | n | u | n | n | n | 19µM
COc1ccc(CC(=O)NNc2ncnc3c2cnn3-c2ccccc2)cc1 | n | n | n | n | n | n
COc1ccc(OC)c(S(=O)(=O)N2CCN(c3ccccc3OC)CC2)c1 | n | n | x | x | n | n
CCOC(=O)Cc1csc(NC(=O)/C=C\c2ccccc2)n1 | n | n | n | n | n | 5.4µM
c1ccc(-c2csc(NC3CCCCC3)n2)cc1 | 1µM | 5.17µM | x | x | 0.794µM | 1.69µM
N/C(=N\OC(=O)c1cccc2ccccc12)c1ccccn1 | u | 10µM | x | x | u | 1.2µM
CC(C)c1ccc2oc3nc(N)c(C(=O)O)cc3c(=O)c2c1 | 0.5µM | x | x | x | 0.32µM | 0.43µM
CCOc1ccc(S(=O)(=O)N(C)c2ccc(OCC(=O)Nc3nccs3)cc2)cc1 | n | n | n | n | n | n
CCOC(=O)Cc1csc(NC(=O)c2c(-c3c(Cl)cccc3Cl)noc2C)n1 | n | n | n | n | n | n
CSc1ccccc1NC(=O)c1cc(C(C)C)on1 | u | 12µM | n | n | u | 21µM
Cc1ccc2c(c1)c1cccc3c1n2CCN3CCC(N)=O | 3.16µM | 5.01µM | 20µM | n | 3.16µM | 6.01µM
COc1ccc([C@@H]2CC(=O)c3c(O)cc(O)cc3O2)cc1O | u | u | n | n | u | 15µM
COc1cccc(NC(=O)Nc2ccccc2SC)c1 | n | n | n | n | n | 16.9µM
O=C(N/N=C\c1cn[nH]c1-c1ccccc1)c1cccs1 | n | n | n | n | n | 24µM
C=CCc1c(C)nc(-c2ccccc2)nc1Nc1ccccc1O | n | n | n | n | n | n
N#Cc1c2c(c(-c3ccccc3Cl)[nH]c1=S)CCCC2 | n | n | n | n | n | n
O=C(c1cccs1)c1coc2ccc(O)cc12 | n | u | n | n | n | u
CCCCNC(=O)c1cccc(NC(=O)c2nsc3ccccc23)c1 | x | x | x | x | x | 4.8µM
SMILES | Rab9 promoter act | ELG1 genotoxic | SMN2 splice enh | Luc counter | NPC1 promoter act | FLuc counter
Cc1nc(-c2ccc(Cl)cc2)sc1C(=O)O | u | u | 11µM | n | u | 15µM
COc1ccc(/C=N/NC(=O)c2cccc(NC(=O)c3ccc(Cl)cc3)c2)c(OC)c1 | u | n | u | n | n | 2.7µM
CC(Cc1ccccc1)NC(=O)CCCN1C(=O)c2ccccc2C1=O (stereo not drawn) | n | n | x | x | n | n
COc1ccccc1CNCCCCCCNCCCCCCCCNCCCCCCNCc1ccccc1OC | n | x | n | n | n | x
COC(=O)Cn1nnc(-c2cccc(OC)c2)n1 | n | n | n | n | n | 26.9µM
Cc1ccc(C(=O)Nc2cccc(C(=O)N3CCOCC3)c2)cc1Cl | u | u | x | x | n | 9.53µM
COc1ccc(NC(=O)c2cccc([N+](=O)[O-])c2)cc1 | u | u | n | u | u | u
Cc1ccsc1/C=N/Nc1nc2ccccc2[nH]1 | 2.51µM | u | 11.2µM | n | 2.51µM | 3.38µM
CS(=O)(=O)NCc1ccccc1Br | n | n | x | x | n | n
NNC(=O)COc1ccc(-c2nccc(-c3ccc(F)cc3)n2)cc1 | n | n | x | x | n | u
Nc1n[nH]c(N)c1N=Nc1ccc(Cl)cc1Cl | n | u | x | n | n | 13µM
COc1ccc2c(c1OC)C(=O)N1c3ccccc3SC21 (stereo not drawn) | 2.82µM | u | 11.2µM | n | 2.51µM | 2.39µM
O=C1CN(C(=O)c2cccc(Br)c2)C(c2ccccc2)c2cc(Cl)ccc2N1 (stereo not drawn) | x | x | x | x | x | n
COc1cccc2sc(Nc3nc4ccc(NC(C)=O)cc4s3)nc12 | n | n | n | n | n | u
O=C(ONc1ccc(N=NC(=O)c2ccccc2O)cc1)c1ccccc1 | 4µM | 10µM | x | n | u | 8.5µM
